Compound activity as filed in PubChem BioAssay.
Giardia kill: kills Giardia lamblia; Giardia lamblia trophozoite viability; activity change, % at 7.66 µM, hits read low; hit rate 0.15% among 340,000; AID 540267; in the data active = activity change below about -80%; inconclusive = between about -30% and that limit;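 also: parasites exposed to compound for two days anaerobically before the ATP read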
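Media and compound were dispensed first, then trophozoites at 100 cells/well; plates sat 48 hrs at 37 deg C without oxygen before ATP luminescence reagent was added and read after 15-30 min at room temperature.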
TDP1 cell noCPT: qHTS for Inhibitors of human tyrosyl-DNA phosphodiesterase 1 (TDP1): qHTS in cells in absence of CPT. DT40 Tdp1-/- hTDP1 cells, no CPT, ATP luminescence, 48 h. Potency, µM (highest dose often 46.2 µM), actives largely listed as inhibitors. hit rate 15% among 420,000. AID 686978, 2013; also: nearly all actives have a fitted effect of over 55% in size
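Readout: luminescence from CellTiter-Glo after 30 min in the dark at RT. Cells: DT40 Tdp1-/- with stable hTDP1, 400/well. Exposure: compounds alone, ≥48 hr, 37 °C.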
TDP1 cell CPT: growth inhibition of DT40 Tdp1-/-;hTDP1 cells with camptothecin (screen for TDP1 inhibitors) | hit rate 12% among 420,000 | Potency, µM (top dose mostly 46.2 µM), hits mostly inhibitors | chicken DT40 Tdp1-/-;hTDP1 cells + 20 nM CPT, ATP luminescence, 48 h; also: nearly all actives have a fitted effect of over 55% in size
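Chicken DT40 Tdp1-/- cells stably complemented with human TDP1 were seeded at 400 cells/well in medium containing 20 nM camptothecin, exposed to pin-transferred compounds, and grown at 37 °C for at least 48 hr. Viability was read as ATP luminescence.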
TDP1 block: inhibitors of human tyrosyl-DNA phosphodiesterase TDP1. Q9NUW8. recombinant TDP1, AlphaScreen DNA substrate cleavage. Potency, µM (titrated, usually from 130 µM), usual class: inhibitors. hit rate 0.28% among 350,000. AID 485290; also: nearly all actives have a fitted effect of over 40% in size
Target sequence (Q9NUW8 whole entry, looked up): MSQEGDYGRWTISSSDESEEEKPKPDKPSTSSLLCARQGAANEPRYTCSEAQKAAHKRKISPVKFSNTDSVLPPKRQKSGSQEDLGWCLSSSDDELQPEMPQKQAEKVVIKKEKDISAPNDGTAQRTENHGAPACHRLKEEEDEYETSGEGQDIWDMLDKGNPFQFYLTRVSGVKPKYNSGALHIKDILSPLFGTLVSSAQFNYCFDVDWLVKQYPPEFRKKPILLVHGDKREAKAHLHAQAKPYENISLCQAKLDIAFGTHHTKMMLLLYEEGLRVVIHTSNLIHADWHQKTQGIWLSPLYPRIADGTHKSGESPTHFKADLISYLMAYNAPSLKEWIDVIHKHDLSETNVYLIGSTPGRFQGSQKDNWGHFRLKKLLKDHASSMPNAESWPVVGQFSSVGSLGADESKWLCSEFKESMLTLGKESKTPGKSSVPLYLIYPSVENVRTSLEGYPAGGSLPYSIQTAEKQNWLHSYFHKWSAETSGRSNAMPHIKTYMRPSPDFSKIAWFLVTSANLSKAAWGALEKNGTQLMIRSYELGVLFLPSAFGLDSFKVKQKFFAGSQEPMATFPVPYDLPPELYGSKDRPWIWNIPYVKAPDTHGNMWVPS
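Compounds were preincubated with Tdp1 (1 nM final) for 15 min at room temperature before substrate (15 nM final) started a 5 min reaction; beads (10 ug/ml final) were then added for 10 min before AlphaScreen detection.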
ELG1 repair inh: blocks ELG1-dependent DNA repair in HEK293T cells | hit rate 2.3% among 330,000 | AID 504467 | HEK293T ELG1-luciferase reporter, luminescence, 16 h; DNA damage induced by 5-fluorouridine | Potency, µM (series often up to 46.1 µM), most hits filed as inhibitors; also: nearly all actives have a fitted effect of over 55% in size
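Step one: seed 2,000 cells per well. Step two: pin-transfer compound or DMSO alongside 5-fluorouridine. Step three: incubate 16 hr, 37 °C, 5% CO2. Step four: add ONE-Glo, wait 30 min, read luminescence.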
IL1B secr inh: inhibitors of inflammasome signaling (IL-1 beta secretion); THP-1 LPS/ATP IL-1B secretion, AlphaLISA, 16 h; active compounds read low; hit rate 4.7% among 360,000; activity change, % at 57.5 µM; in the data active = activity change below about -50%; inconclusive = mostly about -30% to -49%
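THP-1 cells pretreated 1 hr with compounds (up to 57.5 uM final), then stimulated with LPS (250 ng/mL final) plus ATP (1.25 mM final); secreted IL-1B measured by AlphaLISA after 16 hr, decreased signal indicating inhibition.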
A number is an active result; ! = not active in a repeat; [ ] = remark or other dose. Rows were chosen to be rich in hits. Some 19% of all compounds tested hit in one or more screens of this group. Unless noted, calls follow the shape of the dose curve; as a rule, active = well fitted curve in the direction sought with a large enough effect; inconclusive = small, poorly fitted or top-dose-only effect, or another doubt; inactive = no such curve, though single readings can be large; an effect the other way counts as inactive or inconclusive.

`NCCCn1c(C(=O)c2cc(Cl)c(N)c(Cl)c2)c2ccc([N+](=O)[O-])cc2[n+]1[O-]` gave Giardia kill inconclusive, TDP1 cell noCPT 0.517µM, TDP1 cell CPT 0.651µM, TDP1 block inactive, ELG1 repair inh inconclusive and IL1B secr inh inactive.
Screening CCc1ccc(N(C(=O)c2ccoc2C)C(C(=O)NC2CCCC2)c2ccc(OC)cc2)cc1 (configuration not stated) returned Giardia kill inactive, TDP1 cell noCPT 18µM, TDP1 cell CPT 23µM, TDP1 block inactive, ELG1 repair inh inactive and IL1B secr inh inconclusive.
`COc1cccc(/C=N/NC(=O)Cn2nc([N+](=O)[O-])cc2C)c1` gave Giardia kill inactive, TDP1 cell noCPT inactive, TDP1 cell CPT inactive, TDP1 block inactive, ELG1 repair inh inconclusive and IL1B secr inh inactive.
Screening Cc1cc(C)c(S(=O)(=O)N2CCCCC2C(=O)O)c(C)c1 (configuration not stated) returned Giardia kill inactive, TDP1 cell noCPT inactive, TDP1 cell CPT inactive, TDP1 block inactive, ELG1 repair inh inactive and IL1B secr inh inactive.
Screening COc1cc(/C=C2/SC(=S)N(CC(=O)O)C2=O)ccc1OCC(=O)Nc1ccc(C)c(C)c1 returned TDP1 block 12.6µM and ELG1 repair inh inactive.
`Cc1cc(C)c(NC(=O)c2sc3nc4c(cc3c2N)C(=O)CC(C)(C)C4)c(C)c1` gave Giardia kill inactive, TDP1 cell noCPT 18µM, TDP1 cell CPT inconclusive, TDP1 block inactive, ELG1 repair inh inactive and IL1B secr inh inactive.
`OCC1(Cc2ccccc2)CCN(Cc2cnn(-c3ccccc3F)c2)CC1` gave Giardia kill inactive, TDP1 cell noCPT inactive, TDP1 cell CPT inactive, TDP1 block inactive, ELG1 repair inh inactive and IL1B secr inh inconclusive.
Screening Cc1ccc(OC(=O)CCC(=O)Nc2ccc(C)c(C)c2)cc1 returned Giardia kill inactive, TDP1 cell noCPT inactive, TDP1 cell CPT inactive and IL1B secr inh inactive.
`COc1ncccc1C(=O)N1CCOc2ccc(C(O)C(c3ccccc3)c3ccccc3)cc2C1` (configuration not stated) gave TDP1 cell noCPT inconclusive and TDP1 cell CPT inactive[9.04 µM].
Screening Cc1ccc(S(=O)(=O)N2CCN(Cc3csc(C)n3)CC2)cc1 returned Giardia kill inactive, TDP1 cell noCPT inactive, TDP1 cell CPT inactive, TDP1 block inactive, ELG1 repair inh inactive and IL1B secr inh inactive.
For O=C(CSc1nccn1-c1ccccc1)NCc1ccc2c(c1)OCO2 the results were Giardia kill inactive, TDP1 cell noCPT inactive, TDP1 cell CPT inactive, TDP1 block inactive, ELG1 repair inh inactive and IL1B secr inh inactive.
For Cc1cccc(NC(=O)c2c(F)c(F)c(F)c(F)c2F)c1 the results were Giardia kill inactive, TDP1 cell noCPT inactive, TDP1 cell CPT inactive, TDP1 block inactive, ELG1 repair inh inactive and IL1B secr inh inactive.
CC(C)=CC1C(C(=O)Nc2ccc(S(=O)(=O)N3CCOCC3)cc2)C1(C)C (configuration not stated) was read as Giardia kill inactive, TDP1 cell noCPT inconclusive, TDP1 cell CPT inconclusive, ELG1 repair inh inconclusive and IL1B secr inh -64.
For CCn1cc(CNC(=O)C2CCC(=O)N(C3CCCCCC3)C2)cn1 (configuration not stated) the results were Giardia kill inactive, TDP1 cell noCPT inactive, TDP1 cell CPT inactive, TDP1 block inactive, ELG1 repair inh inactive and IL1B secr inh inactive.
For COC(=O)/C(=C\Nc1cccc(Cl)c1C)c1ncc(C(F)(F)F)cc1Cl the results were Giardia kill inactive, TDP1 cell noCPT inconclusive, TDP1 cell CPT inactive, TDP1 block inactive, ELG1 repair inh inactive and IL1B secr inh inactive.
CCN1CCN(CCCNC(=O)c2ccc3c(c2)sc2nc(-c4ccc(C)cc4)cn23)CC1 was read as TDP1 cell noCPT 1.3µM, TDP1 cell CPT 1.3µM and TDP1 block inactive.
Screening CN(C)C(=O)C[C@@H]1CC[C@@H](NC(=O)C2CCC2)[C@@H](CO)O1 returned TDP1 cell noCPT inactive, TDP1 cell CPT inactive and IL1B secr inh inactive.
For CCOC(=O)C1(CC2CC2)CCN(Cc2cn(C)c3ccccc23)CC1 the results were Giardia kill inactive, TDP1 cell noCPT 18µM, TDP1 cell CPT 21µM, TDP1 block inactive, ELG1 repair inh inactive and IL1B secr inh -82.
For CC1CCN(c2ccc(NC(=S)NC(=O)c3ccc(-c4cccc([N+](=O)[O-])c4)o3)cc2)CC1 the results were Giardia kill inactive, TDP1 cell noCPT 10µM, TDP1 cell CPT 11.2µM, TDP1 block inactive, ELG1 repair inh inconclusive and IL1B secr inh inactive.
CCCCn1nnc(NC(=S)NC(=O)c2ccc(-c3cccc(Cl)c3Cl)o2)n1 was read as Giardia kill inactive, TDP1 cell noCPT 23.1µM, TDP1 cell CPT 10.3µM, TDP1 block inactive, ELG1 repair inh inactive and IL1B secr inh inactive.
CC(C)C[C@@H](CC(=O)N[C@@H](CCC(=O)O)CC(=O)O)NC(=O)[C@@H]1CCCC[C@H]1NC(=O)C[C@@H](NC(=O)C[C@H](Cc1ccccc1)NC(=O)[C@@H]1CNCC[C@H]1N)C(C)C was read as TDP1 block inactive.
N[C@H](C(=O)O)[C@@H]1[C@@H](C(=O)O)C1(F)F was read as TDP1 cell noCPT inactive, TDP1 cell CPT inactive and TDP1 block inactive.
O=C(Nc1ccccc1)[C@@H]1CC=C[C@@H]2CCN(Cc3ccccc3)C(=O)[C@@H]21 was read as Giardia kill inconclusive, TDP1 cell noCPT 22µM!, TDP1 cell CPT inconclusive and IL1B secr inh inactive.
For COC(=O)c1ccc(NC(=O)CN(C)S(=O)(=O)c2ccc3c(c2)CCCC(=O)N3)cc1 the results were TDP1 block inactive.
`O=[N+]([O-])c1cccc(C2Nc3cccc4cccc(c34)N2)c1` gave Giardia kill inactive, TDP1 cell noCPT 20.6µM, TDP1 cell CPT inconclusive, TDP1 block inactive, ELG1 repair inh inactive and IL1B secr inh inactive.
Screening CN=C1S/C(=C\c2cc(C)n(-c3ccccc3F)c2C)C(=O)N1C returned Giardia kill inactive, TDP1 cell noCPT 23µM, TDP1 cell CPT 15µM, TDP1 block inactive, ELG1 repair inh inconclusive and IL1B secr inh inactive.
`Cc1ccc(/C=C/c2onc(C)c2S(=O)(=O)N2CCC(C(=O)N3CCC(N(C)C(C)C)CC3)CC2)cc1` gave TDP1 cell noCPT 6.5µM, TDP1 cell CPT 5.2µM and TDP1 block inactive.
For COc1ccc(CNCCCn2cnc(C(=O)Nc3ccc(C)c(C)c3)n2)cc1 the results were Giardia kill inactive, TDP1 cell noCPT 16µM, TDP1 cell CPT inconclusive and IL1B secr inh inactive.
Screening COc1ccc2cc(CCOC3CCCCO3)ncc2c1 (configuration not stated) returned Giardia kill inactive, TDP1 cell noCPT inconclusive, TDP1 cell CPT inactive, TDP1 block inactive, ELG1 repair inh inconclusive and IL1B secr inh inactive.
For COc1ccc(-c2cnc3c(NC(C)=O)cc(-c4ccsc4)cn23)cc1OC the results were TDP1 cell noCPT 20.6µM, TDP1 cell CPT 16.4µM and IL1B secr inh inconclusive.
